The source of these data is PubChem BioAssay (NCATS).

Records with an inconclusive call do not appear. Unmarked numbers belong to inactive results. Activity calls are given as the source filed them. The call rests on the fitted dose curve; in most records, active means well fitted cell-killing curve with a large enough effect; inconclusive means small, poorly fitted or top-dose-only effect, or effect the other way; inactive means no such curve, though single readings can be large or run the other way.
Potency means the concentration at half of the fitted maximal effect.

The nature of the assay: Quantitative High-Throughput drug screen in 47 multiple myeloma cell lines against the NCATS MIPE library collection: EJM_DSMZ cell viability assay (AID 1918926; further: nearly all actives have a fitted effect of over 30% in size;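 on viability, % of control: 100% = DMSO-only wells and 0% = media-only wells without cells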). The following applies: EJM myeloma cell viability, CellTiter-Glo ATP, 48 h; series mostly up to 45.8 µM; viability, % of control: at the top concentration. In short, it runs like this:
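Approved and investigational drugs from MIPE 4.0 were added by pin tool to 500 cells per well. After 48 hours at 37C, ATP-based CellTiter-Glo luminescence indicated remaining viability.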
On the technique in general: Cellular ATP, detected with luciferase, serves as a proxy for viable cell number.
For the compound `CCCn1c(=O)c2[nH]c(-c3cnn(Cc4cccc(C(F)(F)F)c4)c3)nc2n(CC)c1=O`, the Potency was 14.8 µM (active).

As for `COc1ccc(-n2nc(C(N)=O)c3c2C(=O)N(c2ccc(N4CCCCC4=O)cc2)CC3)cc1`, the “viability, % of control” value is 105%. With `O=C(CCCCCCNC(=O)c1cnc(N(c2ccccc2)c2ccccc2)nc1)NO`, the Potency was 13.2 µM (active). Regarding `O=C(CCCCCCC(=O)Nc1ccc([C@H]2O[C@@H](CSc3nc(-c4ccccc4)c(-c4ccccc4)o3)C[C@@H](c3ccc(CO)cc3)O2)cc1)NO`, the Potency is 13.2 µM (active). Consider `COc1ccc(OC)c(-c2nnc3ccc(-c4ccc(OC)c(O[C@@H]5CCOC5)c4)nn23)c1`, for which the Potency was 16.6 µM (active).

As for `COc1cc(C(C)C)c2c(c1)S(=O)(=O)N(COc1cc(=O)n3cccc(OCCN4CCCCC4)c3n1)C2=O`, the Potency was 18.7 µM (active). On to `C[C@@H](Oc1cc(-c2cnn(C3CCNCC3)c2)cnc1N)c1c(Cl)ccc(F)c1Cl`, for which the Potency was 18.7 µM (active). `CCN1CCN(CC(=O)Nc2ccc(-c3cccc4c(=O)cc(N5CCOCC5)oc34)c3sc4ccccc4c23)CC1`: the Potency was 13.2 µM (active). For the compound `OCc1ccc(-c2ccc(-c3ccc(CO)s3)o2)s1`, the Potency was 11.8 µM (active).

Turning to `O=C(c1ccc(Nc2nccc(-c3cc4ccccc4s3)n2)cc1)N1CCC(N2CCCC2)CC1`, the Potency was 18.7 µM (active).

Regarding `O=C(Nc1cn[nH]c1-c1nc2ccc(CN3CCOCC3)cc2[nH]1)NC1CC1`, the Potency was 1.87 µM (active). `CC(C)c1ccc(Cn2ccc3c4c(N)nc(NC5CC5)nc4ccc32)cc1`: the Potency was 14.8 µM (active). With `Cc1cn(-c2cc(NC(=O)c3ccc(C)c(Nc4nccc(-c5cccnc5)n4)c3)cc(C(F)(F)F)c2)cn1`, the Potency is 18.7 µM (active). Consider `COc1cc2c(cc1-c1c(C)noc1C)ncc1[nH]c(=O)n([C@H](C)c3ccccn3)c12`, for which the Potency was 10.5 µM (active). Regarding `OCCCNc1cc(-c2ccnc(Nc3cccc(Cl)c3)n2)ccn1`, the Potency was 0.118 µM (active). For the compound `CC(C)(C)OC(=O)Nc1ccc(-c2cc(C(=O)NCCCCCCC(=O)NO)no2)cc1`, the Potency was 3.72 µM (active). Take `C[C@H]1C[C@@H]2[C@@H]([C@@H](O)C[C@@]3(C)[C@H]2CC[C@]3(O)C(=O)CO)[C@@]2(C)C=CC(=O)C=C12`: the “viability, % of control” value was 86.4%. For `NC(=O)Nc1cc(-c2cccc(F)c2)sc1C(=O)N[C@H]1CCCNC1`, the Potency is 0.296 µM (active). For `Nc1nccc(Oc2ccc(NC(=O)c3c[nH]cc(-c4ccc(F)cc4)c3=O)cc2F)c1Cl`, the Potency was 5.9 µM (active). Still for that read-out and setting: next, `COc1cc2c(Oc3ccc(NC(=O)C4(C(=O)Nc5ccc(F)cc5)CC4)cc3F)ccnc2cc1OCCCN1CCOCC1`: 18.7 µM (active). `COC(=O)C1=C(C)NC(C)=C(C(=O)OCCN2CCN(C(c3ccccc3)c3ccccc3)CC2)C1c1cccc([N+](=O)[O-])c1` (configuration not stated): the “viability, % of control” value is 105%. In the case of `O=C(Cc1ccc(-c2ccc(OCCN3CCOCC3)cc2)cn1)NCc1ccccc1`, the Potency was 0.0662 µM (active).
